Measurements from ChEMBL document CHEMBL3988442, “University of Dundee, Small-Polar-MMV Screening Library” (2021).

Columns and labels:
[1] = biological target: T1, Aspartate--tRNA(Asp/Asn) ligase (Mycobacterium tuberculosis (strain ATCC 25618 / H37Rv)) (UniProt P9WFW3); test: Assay for Asp RNA synthetase-1 from Mycobacterium tuberculosis; assay type: functional; design: scale not given: direction of the effect not stated beside the values; conditions: 30 µM; also: in the data most compounds retested in dose-response had high values
T1 sequence (whole entry): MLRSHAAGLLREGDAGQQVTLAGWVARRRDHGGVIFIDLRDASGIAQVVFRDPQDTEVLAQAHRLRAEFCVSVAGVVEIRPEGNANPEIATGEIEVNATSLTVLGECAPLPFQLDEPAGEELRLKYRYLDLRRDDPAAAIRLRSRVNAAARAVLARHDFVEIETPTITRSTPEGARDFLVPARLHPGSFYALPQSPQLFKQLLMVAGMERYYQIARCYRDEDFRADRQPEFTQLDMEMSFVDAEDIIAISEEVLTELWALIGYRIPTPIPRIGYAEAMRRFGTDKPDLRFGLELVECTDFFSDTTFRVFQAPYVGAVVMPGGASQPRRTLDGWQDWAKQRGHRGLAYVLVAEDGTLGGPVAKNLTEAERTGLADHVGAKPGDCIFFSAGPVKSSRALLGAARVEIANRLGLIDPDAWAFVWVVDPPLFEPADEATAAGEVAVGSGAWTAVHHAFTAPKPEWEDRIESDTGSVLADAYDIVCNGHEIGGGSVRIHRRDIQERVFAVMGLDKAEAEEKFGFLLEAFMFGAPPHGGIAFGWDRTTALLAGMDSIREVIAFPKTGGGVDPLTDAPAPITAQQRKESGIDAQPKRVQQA

[2] = biological target: Shiga toxin 2 (Escherichia coli O157:H7) (UniProt P09385+P09386); test: E. coli 0.157:H7 Shiga Toxin SOP - stx2 screening assay; assay type: functional; design: scale not given: direction of the effect not stated beside the values; conditions: 30 µM

Compound | Percent Effect [1] [%] | Percent Effect [2] [%]
N#Cc1ccc(F)c(CN2CCCC2Cn2cnc3ccccc32)c1 (configuration not stated) | -0.466 | 31.2
Cc1ccc(CNCC2CCc3nnc(C(C)C)n3C2)s1 (configuration not stated) | -3.31 | -22.4
CC(C)NC(=O)N1CCc2ncc(CN3CCOCC3)n2CC1 | 3.1 | 0.463
CC(C)Oc1cccc(C(=O)C2CCCN(C(=O)c3ccccn3)C2)c1 (configuration not stated) | -1.79 | 6.16
O=C(NCCCN1CCOCC1)c1cc(-c2ccc3c(c2)CCO3)n[nH]1 | -2.27 | -67.7
c1csc(-c2nc(CN3CCn4c(nnc4C4CC4)C3)co2)c1 | -3.42 | 1.36
COc1ccc(COCC(O)CNC(=O)c2cccnc2)cc1 (configuration not stated) | -1.27 | -12.2
Cc1ccccc1CS(=O)(=O)CC(=O)NC1CCCCNC1=O (configuration not stated) | -3.58 | -14.7
CN1CCCN(C(=O)NCc2csc(Br)c2)CC1 | 0.175 | 14.5
CCC1CN(c2nnc(C)c(C)c2C#N)CCO1 (configuration not stated) | 0.1 | 11.9
Cc1ccc(S(=O)(=O)N2CCOc3ccccc32)cc1C(=O)O | -1.83 | -32.8
O=C(c1cscn1)N1CCC[C@]2(C[C@H](OCC3CC3)CO2)C1 | 3.34 | -17.4
CN(CCc1ccccc1)C1CCCN(Cc2nccn2C)C1 (configuration not stated) | 0.357 | -0.197
Cc1nc(C)n(CC2CCCN(Cc3nnc(C(C)(C)C)o3)C2)n1 (configuration not stated) | 1.32 | 1.5
CSc1ccccc1C(C(=O)O)N1CCN(Cc2ccccn2)CC1 (configuration not stated) | -1.38 | 17.4
Cc1cc2c(cc1C)C(NCc1nnc3n1CCCCC3)CCCO2 (configuration not stated) | 0.212 | -2.95
CNC(=O)N1C[C@H]2C[C@H](C(=O)Nc3ccccc3)[C@@H](C1)O2 | 2.94 | 6.82
Cc1cc2n(n1)CC(CNCc1cnn(-c3ccccc3)c1)CN2 (configuration not stated) | -1.15 | 7.05
Cc1cnn(CC2CCN(CC(O)COc3ccc(F)cc3)CC2)c1 (configuration not stated) | 1.99 | -53

Compound | Percent Effect [1] [%] | Percent Effect [2] [%]
O=C(NCC1CC1)Nc1cccc(N2CCN(CC3CC3)CC2)c1 | -1.59 | -38.1
O=C(N[C@@H]1CN(c2ncccn2)C[C@@H]2CCCO[C@@H]21)c1cnccn1 | 4.51 | -15.4
CC(C)Sc1ncccc1C(=O)NCc1ccc(CS(C)(=O)=O)cc1 | -3.16 | 13.1
COc1ccc(C2SC(C)=Nc3c2c(=O)[nH]n3C2CCCCC2)cc1O (configuration not stated) | 3.89 | -40
NS(=O)(=O)c1ccc(NC(=O)CSc2ccc3c(c2)CCC3)cc1 | 3.87 | -78.8
c1ccc(Cn2ccnc2CN2CCOC(Cn3cccn3)C2)cc1 (configuration not stated) | -3.22 | 8.78
Cc1ccc(N2CCCC(NCc3ccncc3)C2)nn1 (configuration not stated) | 0.131 | -14.5
Cc1csc(N2CCN(C(=O)CCc3nccs3)CC2)n1 | 2.49 | 7.79
COCc1nc(C(=O)NS(=O)(=O)c2ccc(C)cc2C)cs1 | 0.811 | -0.5
O=C(c1cc2cc(F)ccc2[nH]1)N1CCC(Nc2cccnn2)CC1 | -0.116 | -83.2
O=C(Nc1cnn(CCN2CCOCC2)c1)c1ccccc1O | -0.989 | -13.8
Cc1ccc(CNC(=O)Cn2ncc3c2c(C)nn3C)cc1 | -3.46 | -20.9
Cc1cc(C)n(CC(=O)NC(Cc2ccsc2)c2ccccn2)c(=O)n1 (configuration not stated) | -2.19 | -15.3
COc1ccc(OCCNCCn2cccn2)cc1 | 1.29 | -27.4
O=C(c1ccc2[nH]ccc2c1)N1CCn2cnc(COCC3CC3)c2C1 | 7.07 | -13.5
CN(Cc1ccccc1)CC(O)Cn1cnc2ccccc2c1=O (configuration not stated) | -0.611 | -4.12
CCN(CC)c1ccc(C(=O)NCc2cccnc2-n2cncn2)cn1 | 6 | -12.3
Cc1csc(CNC(=O)NCC(O)c2cccc(Cl)c2)n1 (configuration not stated) | 3.71 | -10.8
CC(C)c1nnc2n1CCN(C(=O)c1ccc(OCC(N)=O)cc1)C2 | -5.82 | -6.36

Compound | Percent Effect [1] [%] | Percent Effect [2] [%]
O=C1CC[C@H]2[C@H](CCN2C(=O)C2CCCO2)N1CCN1CCCC1 (some centres not stated) | -1.39 | 4.3
CCc1nnc2n1CCN(Cc1csc(-c3cnn(C)c3)n1)C2 | 6.46 | -29.4
CC1CCN(S(=O)(=O)c2cccn(CC(=O)N3CCOCC3)c2=O)CC1 | -4.3 | -33
CC(=O)N1CCN(Cc2nnc(C(C)(C)C)o2)CC1 | 3.25 | -4.69
CCc1ncnc2c1CCN(Cc1ccccn1)CC2 | 0.378 | -29.9
CN(C)CC1(O)CCN(S(=O)(=O)c2ccc(F)cc2)C1 (configuration not stated) | -0.491 | 12.7
CC(C)NC(=O)c1ccc2c(c1)nc1n2CCN(c2ccccc2)C1 | 0.0581 | -15.6
CN1CC(=O)N(c2cnn(C)c2)CC12CCN(C(=O)c1ccsc1)C2 (configuration not stated) | 0.595 | -1.99
Cc1cc2c(=O)n3c(nc2s1)CCN(Cc1cnc(C(C)C)nc1)CC3 | 6.6 | 14.8
COCCN1C[C@@H]2CCCO[C@@H]2[C@H](NC(=O)c2cnccn2)C1 | 3.03 | -9.33
CC(O)CC(C)(C)CNC(=O)NCc1cccc(-n2cncn2)c1 (configuration not stated) | -1.59 | 7
COCCC(=O)N1CC[C@@H]2O[C@@H](C)C[C@H]2C1 | -0.28 | -0.0436
Cc1csc(C2CCCCN2C(=O)CN(C)Cc2ccccc2)n1 (configuration not stated) | -3.92 | 8.13
CC(OCC1CC1)C(=O)N1CCCN(Cc2nccn2C)CC1 (configuration not stated) | 7.9 | -20.4
CC(C)COCC(NC(=O)c1cccnc1)c1ccco1 (configuration not stated) | 2.37 | 21
Cn1ncc2c1CCCC2NCc1ccc(Cl)s1 (configuration not stated) | -3.2 | 28.8
CC(C)c1nn(C)c(N(C)C)c1CNCCC(=O)NC1CCCC1 | -3.2 | -5.9
CC(C)NC(=O)N1CC[C@@H]2CN(Cc3cccc(Cl)c3)S(=O)(=O)[C@@H]2CC1 | 5.42 | -9.22
